The text below walks through data of ChEMBL document CHEMBL4513216, “Probing the Open Global Health Chemical Diversity Library for Multistage-Active Starting Points for Next-Generation Antimalarials” (ACS Infect Dis, 2020).

The whole screen tested about 68,000 compounds, of which about 2,700 (4%) showed an effect of 50% or more. The list comes from a sample in which strong results are over-represented; it also holds similar structures and randomly drawn compounds.

The test system of the test is Plasmodium berghei. As to the kind of experiment: Screen against P. berghei liver stage (PbLuc), transformed with Luciferase, at 2uM. The settings on record: tested at 2 uM. In kind it is functional, HepG2.
On to `O=C(CCn1cccn1)N1C[C@H]2CC[C@@H](C1)N(Cc1ccccn1)C2=O`, for which the INHIBITION is recorded as -19.54%. Consider `c1ccc(-c2noc(C3CCN(CCCn4cncn4)CC3)n2)cc1`, for which the INHIBITION is 57.75%. With `O=C(c1cccc2ncccc12)N1CCCC(n2ccnc2)C1` (configuration not stated) the figure was 43.85%; with `O=C(N1CCOCC1)[C@@]12CCO[C@@H]1CCN(CC1CCCC1)C2`, -55.42%. The figure for `COCCN1CC[C@@H]2OC(COCC(=O)N3CCCC3)CC[C@@H]21` (some centres not stated) is 51.05%. With `Cc1nc(N2CCCC2)nc2c1CCN(C(=O)NC1CCCC1)CC2` the figure was 40.28%; with `CCc1ccc(CN(C)c2ccc(-c3nc(COC)no3)cn2)nc1`, 10.65%.

On to `Nc1nccc(N2CCNC(C(=O)NCc3ccccn3)C2)n1` (configuration not stated), for which the INHIBITION came out at 50.94%. With `CCCc1cc(CNC2CCN(c3cc(C)nc(N)n3)CC2)on1` the figure was -13.81%; with `Cn1cc(CN2CCOC[C@H]2c2nc(C(C)(C)C)co2)c2ccccc21`, 50.17%.

Turning to `CN(C)C(=O)c1ccc(C2CCCN2C(=O)CCC2=NNC(=O)CC2)s1` (configuration not stated), the INHIBITION was -11.64%. As for `CCc1csc(C2CCCN(C(=O)c3ccc(OC)nn3)C2)n1` (configuration not stated), the INHIBITION amounted to 11.18%. With `Cc1ccc(CN2CCC3(CCC(C(=O)N(C)C)O3)CC2)o1` (configuration not stated) the figure was 5.14%; with `CC1CCN(S(=O)(=O)N2CCC(Oc3cnccn3)CC2)CC1`, 52.82%.

For the compound `CC(C)c1nc2cc(NC(=O)c3n[nH]c4c3CCC4)ccc2n1C`, the INHIBITION was -12.41%. With `CC(C)CN1C(=O)CO[C@@H]2CN(C(=O)N(C)C)C[C@H]21` the figure was -20.67%; with `CN(C)C(=O)N1CCC(C(=O)N2CCOC(CC3CCCCC3)C2)CC1` (configuration not stated), 54.77%. With `CCCN1CCCC2(CCN(S(=O)(=O)N3CCC(OC)CC3)C2)C1=O` (configuration not stated) the figure was -46.38%; with `CC(=O)NS(=O)(=O)c1ccc(F)c(C(F)(F)F)c1`, -38.34%. With `CCCNC(=O)CN1CCN(Cc2csc(C(C)(C)C)n2)CC1` the figure was 22.1%; with `CCC(C)N1CCC2(CC1)CN(c1cncnc1)C(=O)CO2` (configuration not stated), 51.55%; with `Cc1cc(C)nc(N2CCOC(C)(C(=O)N(C)C)C2)n1` (configuration not stated), 19%.

For the compound `COCCCN1C(=O)CC(N2CCN(c3ccc(F)cc3)CC2)C1=O` (configuration not stated), the INHIBITION is listed as 1.37%.

As for `O=C(NCC1(CO)CC1)c1ccccc1C(F)(F)F`, the INHIBITION was -41.99%. The figure for `O=C(c1ccncn1)N1CCC[C@]2(C[C@H](OCC3CC3)CO2)C1` is 16.78%; for `CCN(CC)S(=O)(=O)CC(=O)N1CCc2ccc(C)cc21` it is -13.17%.

For the compound `Nc1nc(C2CCN(C(=O)c3cncs3)CC2)cs1`, the INHIBITION is recorded as 0.14%. Take `CC1CCCN(C(=O)CNC(=O)c2ccoc2)C1` (configuration not stated): the INHIBITION is -13.92%. The figure for `Cn1ncc2c1C(COCC1CC1)CN(S(C)(=O)=O)C2` (configuration not stated) is 51.72%; for `Cn1cc(C(=O)N2CC[C@@H]3[C@@H]2CCN3Cc2cccnc2)cn1` it is -31.39%. For `O=C(NCC(O)c1ccc(F)c(F)c1)c1cccnc1O` (configuration not stated), the INHIBITION was determined as -38.85%. With `O=C1Nc2ccccc2CNC12CCN(CC1CC1)CC2` the figure was 58.42%. With `CCOc1ncccc1NC(=O)N1CCN(c2cccc(C)c2C)CC1` the figure was 30.91%. With `CCc1ccc(CCC(=O)N2CCOCC2c2ncon2)cc1` (configuration not stated) the figure was -45.23%; with `Cc1oc(C(=O)O)cc1S(=O)(=O)Nc1cccc(-n2nccc2C)c1`, 37.15%; with `COCC(NC1CCSCC1)c1ccnn1C` (configuration not stated), 27.55%.

Regarding `COc1c(C2CCCN2C(=O)c2ccnc(N(C)C)c2)c(C)nn1C` (configuration not stated), the INHIBITION worked out at 30.91%. Turning to `N#CCCNC(=O)CSc1ccc(F)cc1F`, the INHIBITION is on record as 21.22%. For the compound `COCC(=O)N1CC[C@]2(O)CCN(Cc3cccnc3OC)C[C@@H]2C1`, the INHIBITION amounted to 56.49%. `CN(C)c1ccc(CCCNC(=O)NCC(O)c2ccsc2)cc1` (configuration not stated): the INHIBITION turned out to be 34.55%. With `O=C(COC[C@@]12CCC[C@@H]1CN(C1CCCC1)C2)N1CCCC1` the figure was -9.14%; with `COCCn1c2c(ccc1=O)CCN(C(=O)CC1CC1)CC2`, -13.68%; with `Cn1cc(CN2CC[C@H]3O[C@H](C(=O)Nc4cnccn4)CC[C@H]32)cn1`, -20.89%. For `Cc1cccc(=O)n1CCC(=O)N1CCC2(CC1)OCCCC2O` (configuration not stated), the INHIBITION stood at 62.96%. As to `O=c1[nH]c(-c2cccnc2)nc2c1CCN(S(=O)(=O)N1CCCC1)C2`, the INHIBITION was determined as -15.3%. Consider `CC(C)(C)C(=O)NCCC(=O)N1CCC(Nc2cccnn2)CC1`, for which the INHIBITION was -27.69%. For the compound `Cc1nc2ccnn2c(C)c1CCC(=O)N1CCN(C2CC2)CC1`, the INHIBITION was 26.4%. `COc1cc(N2CCC(c3nccn3Cc3cccnc3)CC2)ncn1`: the INHIBITION is 5.82%. On to `CN(C)C(=O)CO[C@@H]1CC[C@H]2[C@H]1OCCN2c1ncc(F)cn1`, for which the INHIBITION is given as 34.89%.

Take `CCOc1ccc(Cl)cc1C1CCCN1` (configuration not stated): the INHIBITION came out at -27.75%. The figure for `c1cc(CN2CCCCC2c2ccc(Nc3cnccn3)nc2)ccn1` (configuration not stated) is 42.53%; for `O=C1NC2(CCN(C(=O)c3ccccc3)CC2)CC1c1cccnc1` (configuration not stated) it is -51.9%.
